Data on 40 molecules can be found in PubChem BioAssay.

Structures are written as SMILES. “And” between values parts separate entries of the source, which are not always exact repeats. Identical values can stand only once. Values without a mark were called inactive.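 How the source made its calls: active means inhibition above 50%, about 3 SD of the validation set; inactive means the rest.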

What is called inhibition is the change of the read-out against control, counted positive when it falls.

Integrin beta-1 (Homo sapiens) + Integrin alpha-4 (Homo sapiens), sequence (P05556 whole entry, looked up): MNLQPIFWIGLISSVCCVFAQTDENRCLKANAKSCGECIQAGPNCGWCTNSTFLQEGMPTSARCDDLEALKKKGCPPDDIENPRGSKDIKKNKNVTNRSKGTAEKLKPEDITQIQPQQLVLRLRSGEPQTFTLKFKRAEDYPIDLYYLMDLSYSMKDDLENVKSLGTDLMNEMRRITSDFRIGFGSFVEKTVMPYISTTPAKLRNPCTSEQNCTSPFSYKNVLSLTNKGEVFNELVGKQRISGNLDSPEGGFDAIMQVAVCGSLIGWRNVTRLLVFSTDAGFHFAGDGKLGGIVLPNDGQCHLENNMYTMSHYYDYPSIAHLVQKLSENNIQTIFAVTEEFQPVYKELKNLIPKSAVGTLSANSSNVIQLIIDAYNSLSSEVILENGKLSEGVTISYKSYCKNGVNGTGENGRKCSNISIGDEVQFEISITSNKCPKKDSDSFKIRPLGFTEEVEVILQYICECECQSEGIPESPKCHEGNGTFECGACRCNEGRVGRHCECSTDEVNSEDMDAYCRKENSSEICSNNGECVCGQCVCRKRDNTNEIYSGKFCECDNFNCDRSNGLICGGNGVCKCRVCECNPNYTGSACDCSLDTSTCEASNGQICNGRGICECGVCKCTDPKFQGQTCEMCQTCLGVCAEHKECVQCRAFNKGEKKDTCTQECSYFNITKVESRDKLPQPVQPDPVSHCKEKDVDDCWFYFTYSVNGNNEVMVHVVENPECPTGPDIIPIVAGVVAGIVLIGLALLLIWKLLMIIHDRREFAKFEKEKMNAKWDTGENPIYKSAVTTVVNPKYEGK
Integrin beta-1 (Homo sapiens) + Integrin alpha-4 (Homo sapiens), sequence (P13612 whole entry, looked up): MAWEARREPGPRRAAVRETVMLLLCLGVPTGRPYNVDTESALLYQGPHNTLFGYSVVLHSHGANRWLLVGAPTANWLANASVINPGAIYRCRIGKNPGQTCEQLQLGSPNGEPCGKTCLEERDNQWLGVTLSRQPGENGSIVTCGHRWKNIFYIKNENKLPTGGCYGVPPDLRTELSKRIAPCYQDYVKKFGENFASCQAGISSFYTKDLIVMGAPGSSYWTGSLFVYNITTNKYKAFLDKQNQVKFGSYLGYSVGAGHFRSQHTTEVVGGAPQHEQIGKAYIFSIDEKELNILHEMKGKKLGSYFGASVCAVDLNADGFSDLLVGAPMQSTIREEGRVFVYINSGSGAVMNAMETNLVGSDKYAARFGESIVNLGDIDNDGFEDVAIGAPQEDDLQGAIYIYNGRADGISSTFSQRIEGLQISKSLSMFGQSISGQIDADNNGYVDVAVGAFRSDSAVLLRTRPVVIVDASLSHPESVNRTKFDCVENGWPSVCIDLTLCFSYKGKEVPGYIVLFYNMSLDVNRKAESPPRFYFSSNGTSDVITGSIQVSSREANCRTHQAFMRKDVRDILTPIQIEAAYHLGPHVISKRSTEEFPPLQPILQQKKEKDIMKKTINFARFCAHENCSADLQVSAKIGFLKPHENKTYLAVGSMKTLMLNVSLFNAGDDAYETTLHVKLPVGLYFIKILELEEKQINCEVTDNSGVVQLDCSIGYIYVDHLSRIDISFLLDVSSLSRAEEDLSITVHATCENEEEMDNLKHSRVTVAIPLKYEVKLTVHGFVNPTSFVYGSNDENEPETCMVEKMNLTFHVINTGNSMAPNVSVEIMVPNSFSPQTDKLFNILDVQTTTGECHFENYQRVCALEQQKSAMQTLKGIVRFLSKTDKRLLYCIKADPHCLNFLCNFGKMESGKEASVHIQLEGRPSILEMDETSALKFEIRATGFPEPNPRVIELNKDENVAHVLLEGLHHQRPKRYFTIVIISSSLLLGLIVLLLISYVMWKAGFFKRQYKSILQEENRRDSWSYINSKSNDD

The assay has as its target Integrin beta-1 (Homo sapiens) + Integrin alpha-4 (Homo sapiens) (UniProt P13612+P05556). Nature of the assay: alpha4beta1 integrin LIBS antibody binding reduction – U937 cells, HUTS-21 mAb, flow cytometry, validation set, VLA-4 allosteric modulator project, pilot screen (AID 2674).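 Further: antibody binding induced by the VLA-4 ligand LDV present at three times its Kd; 0% = LDV ligand with antibody and no compound and 100% = antibody without LDV.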 The following applies: HUTS-21 LIBS mAb binding, at 6.7 µM, stronger effect = higher value.
As for `CN1C[C@H](CNC(=O)OCc2ccccc2)C[C@@H]2c3cccc4c3c(cn4C)C[C@H]21`, the inhibition is -34.3%.

On to `C[N+]1(C)C2CCC1CC(OC(=O)C(CO)c1ccccc1)C2` (stereo not given), for which the inhibition was -6.68%.

`CCC1(c2ccccc2)C(=O)N(COC)C(=O)N(COC)C1=O`: the inhibition is 10.8%.

Take `CCn1c(O)c(C(=O)CC2NCCc3ccccc32)c(=O)n(CC)c1=S` (stereo not given): the inhibition was -7.25%.

In the case of `NC(=O)CN1CCCC1=O`, the inhibition is 3.55%.

For the molecule `Cc1ccsc1C(=O)C1CCCN(Cc2cc3ccccc3o2)C1` (stereo not given), the inhibition was 8.88%.

As for `CN1C2CCC1CC(OC(=O)c1ccc(Cl)cc1)C2` (stereo not given), the inhibition is 11.9%.

Turning to `Cn1c(O)c(C=NCCc2c[nH]c3ccccc23)c(=O)n(C)c1=O`, the inhibition was 5.03%.

On to `CC12CN3CC(C)(CN(C1)C3c1cccs1)C2=O` (stereo not given), for which the inhibition was -9.79%.

As to `[N-]=[N+]=CC(=O)OC[C@H](N)C(=O)O`, the inhibition is 12.5%.

For the molecule `COP(=O)(OC)C(O)C(Cl)(Cl)Cl` (stereo not given), the inhibition is 9.92%.

Turning to `CC(C)[N+](C)(CCC(C(N)=O)(c1ccccc1)c1ccccc1)C(C)C`, the inhibition was 5.61%.

As to `C[C@@]1(CO)[C@H](O)CC[C@@]2(C)[C@H]1CC[C@H]1C[C@@H]3C[C@@]12CC[C@]3(O)CO`, the inhibition was 17.7%.

For `O=C1CCCC2=C1C(c1cccnc1)Nc1ccccc1N2` (stereo not given), the inhibition was -5.64%.

For the molecule `O=c1[nH]c(=S)n(-c2ccccc2)c(O)c1/C=N/N1CCCCC1c1cccnc1` (stereo not given), the inhibition was -37.8%.

With `Clc1ccc(C2NCCc3[nH]cnc32)cc1` (stereo not given), the inhibition was -1.49%.

In the case of `Cc1ccc(-n2c(C)cc(/C=C3/C(=O)NC(=O)N(C)C3=O)c2C)cc1`, the inhibition is 0.25%.

On to `C[N+]1(C)CCc2cc3c(cc2[C@H]1[C@@H]1OC(=O)c2c1ccc1c2OCO1)OCO3`, for which the inhibition is 5.61% and 11%.

With `COc1ccc(NC2=NCC(C)S2)cc1` (stereo not given), the inhibition was 11%.

For the molecule `CC12CN3CC(C)(CN(C1)C3c1cccs1)C2O` (stereo not given), the inhibition was 4.73%.

For `O=C1NCCN2CCCC12` (stereo not given), the inhibition is 12.3%.

For `NNC(=O)c1ccc(Cl)cc1`, the inhibition was 0.25%.

With `CN1CCN(C(=O)OC2c3nccnc3C(=O)N2c2ccc(Cl)cn2)CC1` (stereo not given), the inhibition is 9.13%.

`O=c1[nH]c2ccccc2n1C1CCN(CCCC(c2ccc(F)cc2)c2ccc(F)cc2)CC1`: the inhibition is 41.5%.

Consider `O=C1NC(=O)C2(Cc3ccccc3N3CCCC32)C(=O)N1c1ccc(Cl)cc1` (stereo not given), for which the inhibition is 14.1%.

As to `CC1CCC[C@H](O)CCCCCc2cc(O)cc(O)c2C(=O)O1` (stereo not given in full), the inhibition was 19%.

On to `O=c1cccc2n1C[C@H]1C[C@@H]2CN2CCCC[C@@H]12`, for which the inhibition is -9.98%.

`CC(=O)OC1C2CCC1C(N1CCCC1)CC2` (stereo not given): the inhibition was 9.1%.

Consider `CCOc1ccc(C2C(C#N)=C(N)Oc3c2c(=O)oc2ccccc32)cc1` (stereo not given), for which the inhibition is 9.13%.

Regarding `COc1cc2c3cc1Oc1cc(ccc1O)C[C@@H]1c4c(cc(OC)c(O)c4Oc4ccc(cc4)C[C@H]3N(C)CC2)CCN1C`, the inhibition was 7.43%.

For `CN1CC[C@@]23CCCC[C@@H]2[C@@H]1Cc1ccc(O)cc13`, the inhibition is -0.45%.

`O=c1c2ccccc2[se]n1-c1ccccc1`: the inhibition is 15.4%.

As to `CC[N+]1(C)CCCC(OC(=O)C(O)(c2ccccc2)c2ccccc2)C1` (stereo not given), the inhibition was 5.69%.

In the case of `C[C@]12CCC(=O)C=C1CCC1C2CC[C@@]2(C)C1CC[C@@]2(O)CC#N` (stereo not given in full), the inhibition is 12%.

With `C[C@H]1CC[C@@]2(C)[C@@H](CC[C@@H]3[C@@H]2CC[C@]2(C)[C@@H](O)CC[C@@H]32)C1`, the inhibition was 6.4%.

For `C[C@H]1OC[C@@H](C[N+](C)(C)C)O1`, the inhibition is -6.45%.

With `CC(C)(C)C(O)C(Oc1ccc(Cl)cc1)n1cncn1` (stereo not given), the inhibition is 1.44%.

In the case of `C[C@@H]1O[C@@H](O[C@H]2C[C@@H](O)[C@]3(CO)[C@H]4[C@H](O)C[C@]5(C)[C@@H](C6COC(=O)C6)CC[C@]5(O)[C@@H]4CC[C@]3(O)C2)[C@H](O)[C@H](O)[C@H]1O` (stereo not given in full), the inhibition is 6.55%.

As to `CC(=O)c1ccc(-c2ccccc2)cc1`, the inhibition is -15.8%.

As to `CCOC(=O)c1cc2c(cn1)[nH]c1ccccc12`, the inhibition was -7.79%.
